Measured values taken from PubChem BioAssay (Tox21).
Unmarked numbers belong to inactive results. Records with an inconclusive call do not appear. A call without a number means that no potency is given here. Calls of active or inactive are those of the source. Unless noted, calls follow the shape of the full dose curve.

What was measured:
[1] = Nuclear factor erythroid 2-related factor 2/antioxidant responsive element (Nrf2/ARE) small molecule agonists: qHTS cell viability counter screen in human keratinocytes (AID 1919968; active = well fitted curve in the direction sought with a large enough effect in the repeat runs; an effect the other way counts as inactive or inconclusive; also: nearly all actives have a fitted effect of over 55% in size; also: potency is read from the fitted curve at half-maximal effect)
Summary of the method: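 After a 5 h attachment period, ARE-reporter keratinocytes were dosed with compounds in DMSO and then cultured 23 h at 37 C. Cell viability came from CellTiter-Fluor signal read after a further 1 h.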

[2] = biological target: Gonadotropin-releasing hormone receptor (Homo sapiens) (UniProt P30968); assay: Human gonadotropin-releasing hormone receptor (GnRHR) small molecule agonists, calcium flux assay in GnRHR-HEK293 cells (AID 1920063); also: nearly all actives have a fitted effect of over 35% in size
Summary of the method: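 We seeded human GnRHR-expressing HEK293 cells for 18 hours, loaded them with calcium dye for an hour at 37 C, added test compounds, and recorded fluorescence intensity kinetically for three minutes.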

[3] = G protein-coupled receptor (GPCR) small molecule agonists, calcium flux assay: HEK293 wild type cell line counter screen (AID 1920065)
Summary of the method: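 Calcium-sensitive dye, loaded 1 h at 37 C into cells cultured 18 h, reports compound-evoked calcium release as fluorescence (Ex/Em 480/540), measured over 3 min. Agonist mode; 15-point titrations, triplicate.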

[4] = p53 small molecule agonists, cell-based qHTS assay with human liver microsomes (AID 1963577)
Summary of the method: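 Compounds act here after metabolic activation: human liver microsomes and NADPH, both at 0.5 mg/mL final, were co-added to p53RE-bla cells. Incubation ran 16 h at 37 C, followed by LiveBLAzer detection.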

[5] = p53 small molecule agonists, cell-based qHTS assay with rat liver microsomes (AID 1963578)
Summary of the method: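 Read-out is beta-lactamase reporter fluorescence (LiveBLAzer, 2 h, room temperature, dark) in p53RE-bla cells treated 16 h at 37 C with compound, rat liver microsomes and NADPH, both 0.5 mg/mL final.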

[6] = p53 small molecule agonists, cell-based qHTS assay with human liver microsomes: qHTS cell viability counter screen (AID 1963579); also: nearly all actives have a fitted effect of over 45% in size
Summary of the method: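 Cells carrying the p53 response-element beta-lactamase reporter are treated for 16 h at 37 C with test compounds in the presence of human liver microsomes and NADPH (both 0.5 mg/mL final); ATP-based CellTiter-Glo luminescence then reports viability.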

[7] = p53 small molecule agonists, cell-based qHTS assay with rat liver microsomes: qHTS cell viability counter screen (AID 1963580); also: nearly all actives have a fitted effect of over 45% in size; also: potency is read from the fitted curve at half-maximal effect
Summary of the method: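 HCT-116 p53RE-bla, 4,000 cells/well, 5 h pre-incubation; cpd + rat liver microsomes 0.5 mg/mL + NADPH 0.5 mg/mL (final); 16 h, 37 C; CellTiter-Glo, 30 min RT; luminescence.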

[8] = biological target: 5-hydroxytryptamine receptor 2A (Homo sapiens) (UniProt P28223); assay: 5-hydroxytryptamine receptor 2A (HTR2A) small molecule antagonists, cell-based qHTS assay (AID 1963586); also: nearly all actives have a fitted effect of over 45% in size
Summary of the method: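 Antagonist-mode intracellular calcium assay: DOI (4 nM) added after 5 min compound pre-incubation at room temperature to dye-loaded HTR2A-CHO cells. Fluorescence followed for 3 min, sampled every second.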

[9] = biological target: 5-hydroxytryptamine receptor 2A (Homo sapiens) (UniProt P28223); assay: 5-hydroxytryptamine receptor 2A (HTR2A) small molecule agonists, cell-based qHTS assay (AID 1963587); also: nearly all actives have a fitted effect of over 30% in size; also: potency is read from the fitted curve at half-maximal effect
Summary of the method: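 Kinetic calcium-flux fluorescence (2 min, 1 sec intervals) after compound addition in agonist mode. HTR2A-CHO cells were cultured 18 h, then dye-loaded 1 h at 37 C.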

[10] = biological target: Muscarinic acetylcholine receptor M1 (Homo sapiens) (UniProt P11229); assay: Cholinergic receptor muscarinic 1 (CHRM1) small molecule antagonists, cell-based qHTS assay (AID 1963588); also: nearly all actives have a fitted effect of over 40% in size
Summary of the method: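 CHRM1-CHO calcium-flux assay, antagonist mode. Cells were seeded 18 h, dye-loaded 1 h at 37 C and given compound for 5 min at RT, then acetylcholine was added at 50nM. FDSS fluorescence was read 3 min; 15 concentrations, three runs.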

[11] = biological target: Muscarinic acetylcholine receptor M1 (Homo sapiens) (UniProt P11229); assay: Cholinergic receptor muscarinic 1 (CHRM1) small molecule agonists, cell-based qHTS assay (AID 1963589); also: nearly all actives have a fitted effect of over 35% in size
Summary of the method: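 Measures agonist-induced intracellular calcium rise. Stable human CHRM1 CHO line, 1 h dye load at 37 C, compounds from DMSO, kinetic fluorescence read.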

[12] = cAMP Responsive Elements (CRE) small molecule agonists, cell-based qHTS assay (AID 1963590)
Summary of the method: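 A CRE-responsive beta-lactamase reporter in HEK 293T cells was used. Treatment ran 3 h at 37 C; detection used LiveBLAzer B/G FRET substrate for 2 h at room temperature.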

[13] = biological target: Beta-2 adrenergic receptor (Homo sapiens) (UniProt P07550); assay: Adrenergic beta2 receptor (ADRB2) small molecule antagonists, cell-based qHTS assay (AID 1963592); also: series mostly up to about 92 µM; nearly all actives have a fitted effect of over 50% in size
Summary of the method: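 Cells (CHO, stable ADRB2 overexpression) incubated 18-20hr at 37C; compounds added from DMSO; agonist mix (1nM isoproterenol, 100uM IBMX, 25uM Ro-20-1724) added; 0.5hr RT; d2-cAMP and anti-cAMP-cryptate added; 1hr RT; 665/615 nm read.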

[14] = biological target: D(2) dopamine receptor (Homo sapiens) (UniProt P14416); assay: Dopamine D2 receptor (DRD2) small molecule agonists, cell-based qHTS assay (AID 1963594); also: nearly all actives have a fitted effect of over 35% in size
Summary of the method: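 cAMP accumulation in DRD2-HEK293 cells measured by HTRF after 1 h detection; compounds added 10 min before NKH477 (200nM […]) forskolin-analogue stimulation, 30 min at room temperature, with Ro20-1724 present at 0.1 mM final.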

[15] = biological target: D(2) dopamine receptor (Homo sapiens) (UniProt P14416); assay: Dopamine D2 receptor (DRD2) small molecule antagonists, cell-based qHTS assay (AID 1963595; active = well fitted inhibition curve with a large enough effect in the signal ratio in the repeat runs, with a control signal flat; the % refers to the signal ratio)
Summary of the method: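 Readout: HTRF cAMP, cAMP-d2 competing with cellular cAMP for anti-cAMP cryptate, read after 1 h. Cells: DRD2-HEK293. Conditions: 0.1 mM Ro20-1724, 12 nM quinpirole, 200 nM NKH477, 30 min RT.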

[16] = p53 small molecule agonists, cell-based qHTS assay: qHTS cell viability counter screen (AID 1963581); also: nearly all actives have a fitted effect of over 45% in size
Summary of the method: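 Following 5 h attachment, HCT-116 p53RE-bla cells took up compound for 16 h at 37 C; the reporter was read with B/G FRET substrate (2 h RT), and viability then via CellTiter-Glo ATP luminescence.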

[17] = cAMP Responsive Elements (CRE) small molecule antagonists, cell-based qHTS assay (AID 1963591; active = well fitted inhibition curve with a large enough effect in the signal ratio in the repeat runs, not every such curve was filed as active; the % refers to the signal ratio)
Summary of the method: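 HEK293T cells carrying a CRE-driven beta-lactamase reporter receive compound and NKH477 (0.25 uM final) for 3 h. Fluorescence from LiveBLAzer B/G FRET substrate is read after 2 h at room temperature.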

[18] = biological target: KiSS-1 receptor (Homo sapiens) (UniProt Q969F8); assay: Human kisspeptin (KISS1R) small molecule agonists, calcium flux assay in KISS1R-HEK293 cells (AID 1920064; active = well fitted curve in the direction sought with a large enough effect in the repeat runs; an effect the other way counts as inactive or inconclusive)
Summary of the method: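 Kinetic calcium assay, 1 s sampling over 3 min at Ex/Em 480/540, in HEK293 cells engineered with human KISS1R; compounds delivered in DMSO after 1 h dye loading.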

[19] = biological target: Beta-2 adrenergic receptor (Homo sapiens) (UniProt P07550); assay: Adrenergic beta2 receptor (ADRB2) small molecule agonists, cell-based qHTS assay (AID 1963593);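 also: CHO cells stably overexpressing human ADRB2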
Summary of the method: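 CHO cells stably over-expressing ADRB2 were plated overnight at 37C, then dosed with compounds plus a stimulation mix containing 100uM IBMX and 25uM Ro-20-1724 for 0.5hr at room temperature. cAMP was measured by HTRF competition, 1hr.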

[20] = p53 small molecule agonists, cell-based qHTS assay (AID 1963582; active = well fitted activation curve with a large enough effect in the signal ratio in the repeat runs, not every such curve was filed as active; the % refers to the signal ratio)
Summary of the method: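 In this cell-based concentration-response screen, a p53 response element drives beta-lactamase; cells received DMSO-borne compounds after 5 h culture and were incubated a further 16 h before FRET substrate development.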

D(2) dopamine receptor (Homo sapiens), sequence (P14416 whole entry, looked up): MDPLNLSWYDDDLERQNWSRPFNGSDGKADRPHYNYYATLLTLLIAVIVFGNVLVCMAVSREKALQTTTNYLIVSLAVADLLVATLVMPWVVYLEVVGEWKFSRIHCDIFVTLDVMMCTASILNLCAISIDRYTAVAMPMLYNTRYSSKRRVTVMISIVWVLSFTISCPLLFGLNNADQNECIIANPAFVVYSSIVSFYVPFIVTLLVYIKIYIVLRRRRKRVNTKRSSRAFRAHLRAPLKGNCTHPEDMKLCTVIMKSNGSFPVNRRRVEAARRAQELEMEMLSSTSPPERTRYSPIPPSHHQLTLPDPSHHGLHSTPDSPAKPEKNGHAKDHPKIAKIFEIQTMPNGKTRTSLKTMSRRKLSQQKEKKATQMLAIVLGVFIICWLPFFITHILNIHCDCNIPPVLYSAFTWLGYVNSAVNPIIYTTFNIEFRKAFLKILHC
Beta-2 adrenergic receptor (Homo sapiens), sequence (P07550 whole entry, looked up): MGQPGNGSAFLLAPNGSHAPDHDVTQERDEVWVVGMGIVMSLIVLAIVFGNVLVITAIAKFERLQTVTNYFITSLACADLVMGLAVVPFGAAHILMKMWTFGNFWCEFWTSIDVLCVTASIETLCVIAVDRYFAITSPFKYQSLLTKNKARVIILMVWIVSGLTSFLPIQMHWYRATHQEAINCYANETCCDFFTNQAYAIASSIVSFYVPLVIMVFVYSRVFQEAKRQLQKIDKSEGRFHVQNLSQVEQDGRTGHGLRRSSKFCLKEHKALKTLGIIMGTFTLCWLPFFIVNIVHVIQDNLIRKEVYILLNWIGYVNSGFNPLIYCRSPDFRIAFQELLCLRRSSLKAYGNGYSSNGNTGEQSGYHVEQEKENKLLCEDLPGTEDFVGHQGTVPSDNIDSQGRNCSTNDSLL
Muscarinic acetylcholine receptor M1 (Homo sapiens), sequence (P11229 whole entry, looked up): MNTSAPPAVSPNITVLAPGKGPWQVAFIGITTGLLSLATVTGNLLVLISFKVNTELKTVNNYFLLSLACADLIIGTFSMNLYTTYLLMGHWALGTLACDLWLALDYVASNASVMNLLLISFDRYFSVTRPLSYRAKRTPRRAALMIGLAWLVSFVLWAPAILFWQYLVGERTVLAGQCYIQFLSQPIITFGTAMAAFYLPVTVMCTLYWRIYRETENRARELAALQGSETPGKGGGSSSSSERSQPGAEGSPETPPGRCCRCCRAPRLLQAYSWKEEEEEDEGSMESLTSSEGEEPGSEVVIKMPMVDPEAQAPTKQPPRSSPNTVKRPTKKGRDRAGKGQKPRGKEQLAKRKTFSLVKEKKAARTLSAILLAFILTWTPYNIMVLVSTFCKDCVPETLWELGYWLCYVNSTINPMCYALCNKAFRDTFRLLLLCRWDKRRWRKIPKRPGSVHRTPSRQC
Gonadotropin-releasing hormone receptor (Homo sapiens), sequence (P30968 whole entry, looked up): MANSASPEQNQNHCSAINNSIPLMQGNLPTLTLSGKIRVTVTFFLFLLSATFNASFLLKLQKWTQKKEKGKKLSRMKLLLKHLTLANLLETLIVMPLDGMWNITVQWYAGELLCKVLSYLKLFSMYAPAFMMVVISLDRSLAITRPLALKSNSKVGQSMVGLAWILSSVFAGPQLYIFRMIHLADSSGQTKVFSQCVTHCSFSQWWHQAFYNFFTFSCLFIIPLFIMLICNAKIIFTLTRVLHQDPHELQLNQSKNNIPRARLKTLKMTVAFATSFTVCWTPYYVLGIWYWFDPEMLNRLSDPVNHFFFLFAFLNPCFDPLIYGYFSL
5-hydroxytryptamine receptor 2A (Homo sapiens), sequence (P28223 whole entry, looked up): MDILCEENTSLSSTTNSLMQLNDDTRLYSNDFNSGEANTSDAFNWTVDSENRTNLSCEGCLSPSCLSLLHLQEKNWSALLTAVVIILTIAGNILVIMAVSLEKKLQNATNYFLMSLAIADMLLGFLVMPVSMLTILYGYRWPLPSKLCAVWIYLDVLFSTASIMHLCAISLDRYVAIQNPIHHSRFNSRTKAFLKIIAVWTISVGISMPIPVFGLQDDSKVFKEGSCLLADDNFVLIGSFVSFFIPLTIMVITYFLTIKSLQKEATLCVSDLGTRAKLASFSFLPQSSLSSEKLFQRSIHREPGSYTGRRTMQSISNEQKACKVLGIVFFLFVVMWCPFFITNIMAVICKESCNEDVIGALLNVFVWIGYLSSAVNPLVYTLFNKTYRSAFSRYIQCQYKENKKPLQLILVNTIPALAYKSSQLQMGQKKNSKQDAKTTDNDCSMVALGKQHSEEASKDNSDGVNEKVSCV
KiSS-1 receptor (Homo sapiens), sequence (Q969F8 whole entry, looked up): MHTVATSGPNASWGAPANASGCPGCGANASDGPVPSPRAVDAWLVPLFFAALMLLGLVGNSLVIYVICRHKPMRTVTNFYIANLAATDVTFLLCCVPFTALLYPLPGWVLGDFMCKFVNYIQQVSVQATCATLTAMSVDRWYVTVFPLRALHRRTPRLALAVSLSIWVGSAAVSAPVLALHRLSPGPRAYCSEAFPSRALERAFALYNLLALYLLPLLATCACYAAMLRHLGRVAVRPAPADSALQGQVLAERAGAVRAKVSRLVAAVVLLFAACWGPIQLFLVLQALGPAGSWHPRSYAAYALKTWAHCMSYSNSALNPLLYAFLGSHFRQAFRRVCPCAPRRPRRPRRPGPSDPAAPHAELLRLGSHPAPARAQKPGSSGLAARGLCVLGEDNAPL

Row | Compound | Potency [1] | Potency [2] | Potency [3] | Potency [4] | Potency [5] | Potency [6] | Potency [7] | Potency [8] | Potency [9] | Potency [10] | Potency [11] | Potency [12] | Potency [13] | Potency [14] | Potency [15] | Potency [16] | Potency [17] | Potency [18] | Potency [19] | Potency [20]
1 | On1ccccc1=S | 270 nM (active) | inactive | inactive | inactive | inactive | inactive | 718 nM (active) | inactive | 21700 nM (active) | inactive | inactive | inactive | inactive | inactive | inactive |  |  |  |  | 
2 | CSc1ccc(C=O)cc1 | inactive | inactive | inactive |  |  | inactive | inactive | inactive | inactive | inactive | inactive | inactive | inactive | inactive | inactive | inactive | inactive |  |  | 
3 | NNC(=O)CCCCC(=O)NN | inactive | inactive |  |  |  | inactive | inactive | inactive | inactive | inactive | inactive | inactive | inactive | inactive | inactive | inactive | inactive | inactive | inactive | 
4 | CO | inactive | inactive | inactive | inactive | inactive | inactive | inactive | inactive | inactive |  | inactive | inactive | inactive | inactive | inactive | inactive | inactive |  | inactive | inactive
